High-throughput results (PubChem)
A selection: hits, their analogues and other compounds. The true share with any hit is near 2.1%.
Rpn11 inh: inhibitors of human proteasome Rpn11 | 360,000 compounds, 0.59% hits | human 26S proteasome, Ub4-pepOG fluorescence polarization; 20S core pre-blocked with epoxomicin | inhibition, % at 20 µM | AID 588493 | O00487;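 active = inhibition at 20 µM, scaled to each plate's controls, above about 33%, limit read from the data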
TPT1 inhibitor: C. albicans TPT1 enzyme inhibition. recombinant caTPT1, FP RNA substrate dephosphorylation. inhibition, % at 5 µM. 300,000 compounds, 0.81% hits. AID 1962;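 active = inhibition above the mean of all tested compounds plus 3 SD, set per screening campaign, cut at about 24% in these data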
HNF4A DNA FP: change in binding of human HNF4 alpha to DNA; HNF4a-FITC DNA binding, fluorescence polarization, 1 h; activity change, % at 10 µM; 360,000 compounds, 0.3% hits; AID 1224865; in the data active = activity change above about 30%, passing the limit was not always enough
Target sequence (P41235 whole entry, looked up): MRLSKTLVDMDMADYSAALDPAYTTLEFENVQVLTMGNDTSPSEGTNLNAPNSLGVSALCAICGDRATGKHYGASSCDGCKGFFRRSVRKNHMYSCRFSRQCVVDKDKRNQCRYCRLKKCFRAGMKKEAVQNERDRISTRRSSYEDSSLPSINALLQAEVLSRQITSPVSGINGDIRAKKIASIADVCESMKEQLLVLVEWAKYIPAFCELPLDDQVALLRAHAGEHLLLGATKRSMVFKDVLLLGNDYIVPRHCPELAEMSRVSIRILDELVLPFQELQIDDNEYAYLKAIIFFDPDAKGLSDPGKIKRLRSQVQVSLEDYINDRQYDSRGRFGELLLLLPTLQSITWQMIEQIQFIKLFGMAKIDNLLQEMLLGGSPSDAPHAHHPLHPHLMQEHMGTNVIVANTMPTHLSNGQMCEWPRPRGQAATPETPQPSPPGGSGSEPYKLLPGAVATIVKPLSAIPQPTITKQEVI
Myeloid diff MLP: promotes myeloid progenitor differentiation; 360,000 compounds, 1% hits; ER-HoxA9 myeloid progenitors, lysozyme-GFP differentiation, flow cytometry; calls only at 10 µM;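 active = normalized GFP-positive differentiation at or above the plate's own cutoff, the solvent-only control mean plus 3 SD; inconclusive = no clear call, values can overlap the other calls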;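 also: cells exposed to compound for four days before flow analysis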
Of the large screens only hits and unclear results are named; the others gave an inactive call.

Cc1ccc(NC2=NCCCCC2)cc1	none
CCCCCc1nc2c(C#N)c(-c3ccc(Cl)cc3)ccn2n1	Myeloid diff MLP active
COc1cccc(COCC(O)Cn2cnc3cc(C)c(C)cc32)c1 (configuration not stated)	none
COC(=O)CSc1nnc(-c2ccc(NS(=O)(=O)c3ccccc3)cc2)o1	Myeloid diff MLP active
O=C(COc1ccc2c3c(c(=O)oc2c1)CCC3)N[C@@H](Cc1ccccc1)C(=O)O	none
C(C#CCCCCCCCCC[n+]1ccccc1)#CCCCCCCCCC[n+]1ccccc1	HNF4A DNA FP 77, Myeloid diff MLP inconclusive
CCc1cc2c(N=Nc3c(O)[nH]c4ccccc34)ncnc2s1	none (not shown: Rpn11 inh)
CN(c1ccc(F)cc1)S(=O)(=O)c1ccc(Cl)c(C(=O)NCc2ccco2)c1	Myeloid diff MLP active (no result: TPT1 inhibitor)
C#CCOCCOCCOCCNc1nc(N2CCN(C(=O)[C@H](CCCCN)n3cc([C@@H](N)C(C)CC)nn3)CC2)nc(N2CCN(C(=O)[C@H](Cc3cc4ccccc4[nH]3)n3cc([C@@H](N)CC(C)C)nn3)CC2)n1 (some centres not stated)	HNF4A DNA FP 49
O=C1CC(N2C(=O)/C(=C/C=C/c3ccccc3)SC2=S)C(=O)N1c1ccccc1 (configuration not stated)	TPT1 inhibitor 78.0 (not shown: Rpn11 inh)
Cc1c2c(cc3c1[nH]c1ccccc13)C=NCC2	HNF4A DNA FP 63.5, Myeloid diff MLP active (not shown: Rpn11 inh, TPT1 inhibitor)
Cc1ccccc1C(=O)N/N=C1/SCC(=O)N1Cc1ccccc1	none
C[C@H](NC(N)=O)C(=O)OCC(=O)NCc1cccs1	none
COc1ccc(Cl)cc1NC(=O)CN1c2ccccc2CC1C (configuration not stated)	HNF4A DNA FP 32.6
CC1=C(C(=O)N(C)C)CC(CC(=O)NC(c2ccccc2)c2ccccc2)C(=O)N1CCCN1CCCC1=O (configuration not stated)	Myeloid diff MLP active (no result: TPT1 inhibitor)
O=S(=O)(Nc1nc2ccccc2nc1NCc1ccco1)c1cccs1	Myeloid diff MLP active
O=C(N/N=C/C=C\c1ccccc1)c1cnccn1	none
CCc1nnc(NS(=O)(=O)c2ccc(NS(=O)(=O)c3ccccc3[N+](=O)[O-])cc2)s1	none
COc1ccc(-c2ccnc3[nH]n(-c4ccccc4)c(=O)c23)cc1	Myeloid diff MLP active
CN(C)c1ccc(C(=O)/C=C/c2ccc(Br)cc2)cc1	none
O=C(Nc1cccnc1)c1cc2c(ccc3ccccc32)o1	Rpn11 inh 62
CC(C)(CNC(=S)NCCc1ccccc1)CNC(=S)NCCc1ccccc1	none (no result: TPT1 inhibitor)
COc1ccc(C2=NN(C(=O)COc3ncnc4ccccc34)C(c3ccco3)C2)cc1 (configuration not stated)	none
O=C(Cn1cnc2c(NCc3ccccc3)ncnc21)NCc1nc2ccccc2[nH]1	none (no result: TPT1 inhibitor)
NS(=O)(=O)c1cccc(NC(=O)c2cccc(Oc3ccccc3)c2)c1	Myeloid diff MLP active
NNC(=O)c1sc2cc(C(F)(F)F)cnc2c1-c1cccs1	Myeloid diff MLP active
CSc1ccc(CN(C)C(=O)c2cc(=O)c3ccccc3o2)cc1	Myeloid diff MLP active
C#CCOCCOCCOCCNc1nc(N2CCN(C(=O)CCCCCCCCCCNC(=O)[C@H]([C@@H](C)CC)n3cc(CCCCN=C(N)N)nn3)CC2)nc(N2CCN(C(=O)CCCCCCCCCCNC(=O)[C@H](CO)n3cc(CCCCCN)nn3)CC2)n1	Rpn11 inh 75
CCCCCCCCSc1nnc(CSc2nc3nc(C)cc(C)n3n2)o1	none
CCCN(CC1CC1)c1nc(C)nc(Nc2c(Cl)cc(Cl)cc2Cl)c1Cl	none
COc1ccc(/C=N/NC(=O)c2ccc(CSc3nc(C)cc(C)n3)cc2)c(OC)c1OC	Myeloid diff MLP active
Cn1ccsc1=NC(=O)c1ccc([N+](=O)[O-])o1	Myeloid diff MLP active
O=C(O)C(Cc1ccc(O)cc1)N1C(=O)c2ccccc2C1=O (configuration not stated)	none
Cc1nnc(SCC2=C(C(=O)O)N3C(=O)C(NC(=O)COc4ccccc4)C3SC2)s1 (configuration not stated)	none (no result: TPT1 inhibitor)
Cc1cccc(NS(=O)(=O)c2cccc(C(=O)NCC(C)(C)N3CCOCC3)c2)c1	Myeloid diff MLP active
CCOc1ccc(Nc2nc(N)c3ccccc3n2)cc1	HNF4A DNA FP 60 (no result: TPT1 inhibitor)
CCOC(=O)C(=O)N1CCC(C(=O)OC)CC1	none
CC(C)[N+]1=C2C=CC=CC=C2SC12C([N+](=O)[O-])=CC(=[N+]([O-])[O-])C=C2[N+](=O)[O-] (configuration not stated)	Myeloid diff MLP active
Cc1ccc(/C=c2/sc3nnc(-c4ccccc4Cl)n3c2=O)o1	none
CCOc1ccc(-c2nn(-c3ccccc3)cc2/C=C2\SC(N)=NC2=O)cc1C	HNF4A DNA FP 57.1
CCCCCC[n+]1ccccc1/C=C/c1ccc(N(C)C)cc1	HNF4A DNA FP 120.7 (not shown: Rpn11 inh, TPT1 inhibitor, Myeloid diff MLP)
CN(C)c1ccc(C=c2c3ccccc3n3c2cc(-c2ccc(Cl)cc2)[n+]3C)cc1	HNF4A DNA FP 50, Myeloid diff MLP inconclusive (no result: TPT1 inhibitor)
COc1cccc(CN(C)C[C@@H]2OCc3ccccc3-c3c(n(C)c4ccccc34)C(=O)N([C@@H](C)CO)C[C@H]2C)c1	Myeloid diff MLP active (no result: TPT1 inhibitor)
Cc1nn(C)c(C(=O)Nc2ccn(Cc3c(F)c(F)cc(F)c3F)n2)c1[N+](=O)[O-]	Myeloid diff MLP active
CN(CC(=O)NCCc1ccc(S(N)(=O)=O)cc1)S(=O)(=O)c1cccc2nsnc12	Myeloid diff MLP active
Cc1ccc(CNC(=O)CN(Cc2ccccc2)S(C)(=O)=O)cc1	none
CC1CN(C(=O)CN2C(=O)NC3(CCCCCC3)C2=O)CC(C)O1 (configuration not stated)	none
COc1ccc(F)cc1CSc1nnnn1-c1ccc(O)cc1	none
CC(=O)c1ccc(N/C=C\C(=O)c2ccc(C)cc2)cc1	none
N=c1oc2c3c4c(cc2cc1C(=O)Nc1ccccc1)CCCN4CCC3	Myeloid diff MLP active
COc1ccc2c(c1)CC/C(=C/c1ccncc1)C2=O	Myeloid diff MLP active
O=S(=O)(NCCc1c[nH]c2ccccc12)c1ccc(F)cc1	none (no result: TPT1 inhibitor)
CCOc1ccc(CCNC(=O)COC(=O)Cn2cnc3ccccc3c2=O)cc1OCC	Myeloid diff MLP active
Cc1cc(C)nc(NN2C(=O)/C(=C/c3ccccc3)SC2=S)n1	none
O=c1cc(-c2ccc(O)c(O)c2)oc2cc(O)c([C@@H]3O[C@H](CO)[C@@H](O)[C@H](O)[C@H]3O)c(O)c12	none (no result: TPT1 inhibitor)
Cc1cccc(-c2nnn3c2nc(NCCc2ccc(S(N)(=O)=O)cc2)c2ccccc23)c1	none
O=S(=O)(NCCN1CCOCC1)c1ccc(Oc2ccccc2Cl)cc1	Myeloid diff MLP active
O=C(C1CCCN(S(=O)(=O)c2ccc(Br)cc2)C1)N1CCOCC1 (configuration not stated)	none
Cc1cc(O)cc(=O)n1Cc1ccccc1	none
Cc1cccc(NC(=O)Cn2nnc(-c3cccs3)n2)c1C	Myeloid diff MLP active
O=C(NCc1ccc(OC(F)(F)F)cc1)c1cccc2c1C(=O)c1ccc(N3CCC(Cc4ccccc4)CC3)cc1S2(=O)=O	Myeloid diff MLP active (no result: TPT1 inhibitor)
Cc1cc(O)ccc1Nc1nc(-c2cccs2)cs1	Myeloid diff MLP active
